Laboratory results taken from ChEMBL document CHEMBL5606458, “ASAP - ZIKV NS2B-NS3 protease fluorescence single point” (2024).
The whole screen tested about 2,700 compounds, of which about 160 (5.9%) showed an effect of 50% or more. This excerpt belongs to a sample that is enriched for strong results.

Target: Nonstructural protein 3 (Zika virus) (UniProt A0A024AXB9)
[1] = PRVABC59, Concentration 15.0 uM, Number of replicates 1.0
[2] = PRVABC59, Concentration 50.0 uM, Number of replicates 1.0

Chain of Nonstructural protein 3 (Zika virus) (A0A024AXB9 as listed by the source): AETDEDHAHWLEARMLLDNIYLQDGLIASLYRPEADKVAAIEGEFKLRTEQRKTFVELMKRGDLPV

`O=C(c1cc(Cl)ccc1NS(=O)(=O)c1ccc(Oc2ccccc2Cl)cc1)N1CCC(N2CCCC2=O)CC1` gave an inhibition [1] of -2.59%.

`Cn1ccc(CN2CC[C@H](c3c[nH]c4ccccc34)C2)cc1=O` gave an inhibition (PRVABC59, Concentration 49.5 uM, Number of replicates 2.0, Standard deviation 0.9869168424646743 %) of 2.74%, an inhibition (PRVABC59, Concentration 99.01 uM, Number of replicates 2.0, Standard deviation 1.3893738957347146 %) of 5.37% and an inhibition (PRVABC59, Concentration 198.0 uM, Number of replicates 2.0, Standard deviation 1.456023236095902 %) of 9.72%.

In the case of `O=C(c1cc(Cl)ccc1NS(=O)(=O)c1ccc(Oc2ccccc2Cl)cc1)N1CCN(Cc2cc(F)ccc2F)CC1`, the inhibition [1] is reported as 17.7%.

Work on `COc1cc(CNC(=O)c2cc(Cl)ccc2NS(=O)(=O)c2ccc(Oc3ccccc3Cl)cc2)cc(OC)c1OC` yielded an inhibition [1] of 19.3%.

`O=Cc1ccc(N2CCC(C(=O)Nc3cccc(Br)c3)CC2)cc1` gave an inhibition [2] of 23.9%.

`O=C(Nc1cc(Cl)c(F)c(Cl)c1)c1cc(Cl)ccc1NS(=O)(=O)c1ccc(Oc2ccccc2Cl)cc1` was tested, and the inhibition [1] was 24.3%.

Work on `O=C(Nc1ccccc1Oc1ccccc1)c1cc(Cl)ccc1NS(=O)(=O)c1ccc(Oc2ccccc2Cl)cc1` yielded an inhibition [1] of 54.2%.

With `O=C(Nc1ccc(-c2ccccn2)cc1)c1cc(Cl)ccc1NS(=O)(=O)c1ccc(Oc2ccccc2Cl)cc1` the inhibition [1] was 58.7%.

With `O=C(NCc1ccc(-c2cccs2)cc1)c1cc(Cl)ccc1NS(=O)(=O)c1ccc(Oc2ccccc2Cl)cc1` the inhibition [1] was 28.5%.

In the case of `O=C(Nc1cc(F)c(Br)c(F)c1)c1cc(Cl)ccc1NS(=O)(=O)c1ccc(Oc2ccccc2Cl)cc1`, the inhibition [1] is reported as 23.4%.

In the case of `O=C(NCc1noc(-c2cccs2)n1)c1cc(Cl)ccc1NS(=O)(=O)c1ccc(Oc2ccccc2Cl)cc1`, the inhibition [1] is reported as 51.9%.

`O=C(NCc1noc(-c2ccco2)n1)c1cc(Cl)ccc1NS(=O)(=O)c1ccc(Oc2ccccc2Cl)cc1` was tested, and the inhibition [1] was 48.1%.

`O=C(Nc1cc(Cl)c(O)c(Cl)c1)c1cc(Cl)ccc1NS(=O)(=O)c1ccc(Oc2ccccc2Cl)cc1` gave an inhibition [1] of 84.9%.

For `O=C(Nc1ccc(-c2ccccc2)cc1)c1cc(Cl)ccc1NS(=O)(=O)c1ccc(Oc2ccccc2Cl)cc1`, the inhibition [1] was 26.5%.

Work on `O=C(Nc1cccnc1Br)c1cc(Cl)ccc1NS(=O)(=O)c1ccc(Oc2ccccc2Cl)cc1` yielded an inhibition [1] of 23%.

For `O=C(Nc1ccccc1I)c1cc(Cl)ccc1NS(=O)(=O)c1ccc(Oc2ccccc2Cl)cc1`, the inhibition [1] was 26.7%.

`O=C(Nc1ccccc1-c1ccccc1)c1cc(Cl)ccc1NS(=O)(=O)c1ccc(Oc2ccccc2Cl)cc1` gave an inhibition [1] of 36.2%.

Compound `O=C(NCCNC(=O)c1cc(Cl)ccc1NS(=O)(=O)c1ccc(Oc2ccccc2Cl)cc1)c1ccccc1Cl` has an inhibition [1] of 25%.

With `NC(=O)[C@H](Cc1ccc(O)cc1)NC(=O)C1CCN(c2ccc(C=O)cc2)CC1` the inhibition [2] was 27%.

`O=C(c1cc(Cl)ccc1NS(=O)(=O)c1ccc(Oc2ccccc2Cl)cc1)N1CCC(n2c(=O)[nH]c3ccccc32)CC1` showed an inhibition [1] of 15.6%.

`CC(C)(CO)NC(=O)c1cc(Cl)cc(NC(=O)Cc2cccc(N3CCOCC3)c2)c1` was tested, and the inhibition (PRVABC59, Concentration 49.5 uM, Number of replicates 2.0, Standard deviation 3.0522593855592395 %) was -2.52%, the inhibition (PRVABC59, Concentration 99.01 uM, Number of replicates 2.0, Standard deviation 3.368926317951112 %) was -0.793% and the inhibition (PRVABC59, Concentration 198.0 uM, Number of replicates 2.0, Standard deviation 2.506775358140388 %) was 0.389%.

Compound `O=C(c1cc(Cl)ccc1NS(=O)(=O)c1ccc(Oc2ccccc2Cl)cc1)N1CCC[C@H](C(F)(F)F)C1` has an inhibition [1] of 20.5%.

`CN(Cc1cccc2ccccc12)C(=O)c1cc(Cl)ccc1NS(=O)(=O)c1ccc(Oc2ccccc2Cl)cc1` was tested, and the inhibition [1] was 19.1%.

In the case of `O=C(NCCc1c[nH]cn1)[C@@]1(c2ccc(F)cc2)CCCNC1`, the inhibition (PRVABC59, Concentration 50.0 uM, Number of replicates 2.0, Standard deviation 1.8533531884648646 %) is reported as 1.12%, the inhibition (PRVABC59, Concentration 100.0 uM, Number of replicates 2.0, Standard deviation 1.243259032729753 %) is reported as 2.94% and the inhibition (PRVABC59, Concentration 200.0 uM, Number of replicates 2.0, Standard deviation 0.45116199355607794 %) is reported as 1.26%.

`O=C(NCc1ccc2c(c1)OCCO2)c1cc(Cl)ccc1NS(=O)(=O)c1ccc(Oc2ccccc2Cl)cc1` was tested, and the inhibition [1] was 24.8%.

`O=C(CNC(=O)c1cc(Cl)ccc1NS(=O)(=O)c1ccc(Oc2ccccc2Cl)cc1)c1ccc(O)cc1` was tested, and the inhibition [1] was 52.2%.

`O=C(Nc1cccc(Br)c1)c1cc(Cl)ccc1NS(=O)(=O)c1ccc(Oc2ccccc2Cl)cc1` was tested, and the inhibition [1] was 43.8%.

Work on `O=C(Nc1ccc2c(c1)OC(F)(F)O2)c1cc(Cl)ccc1NS(=O)(=O)c1ccc(Oc2ccccc2Cl)cc1` yielded an inhibition [1] of 50%.

`Cc1cc(NC(=O)c2cc(Cl)ccc2NS(=O)(=O)c2ccc(Oc3ccccc3Cl)cc2)cc(C)c1Br` showed an inhibition [1] of 27.6%.

Compound `O=C(Nc1ccc(I)c(F)c1)c1cc(Cl)ccc1NS(=O)(=O)c1ccc(Oc2ccccc2Cl)cc1` has an inhibition [1] of 37.6%.

In the case of `O=C(Nc1cccc(I)c1)c1cc(Cl)ccc1NS(=O)(=O)c1ccc(Oc2ccccc2Cl)cc1`, the inhibition [1] is reported as 48.1%.

`O=C(CNC(=O)c1cc(Cl)ccc1NS(=O)(=O)c1ccc(Oc2ccccc2Cl)cc1)c1ccc([N+](=O)[O-])cc1` was tested, and the inhibition [1] was 33%.

For `O=C(Nc1ccc(I)cc1)c1cc(Cl)ccc1NS(=O)(=O)c1ccc(Oc2ccccc2Cl)cc1`, the inhibition [1] was 58.1%.

Work on `Cc1cc(Br)cc(NC(=O)c2cc(Cl)ccc2NS(=O)(=O)c2ccc(Oc3ccccc3Cl)cc2)c1` yielded an inhibition [1] of 53.6%.

`O=C(CNC(=O)c1cc(Cl)ccc1NS(=O)(=O)c1ccc(Oc2ccccc2Cl)cc1)c1ccccc1F` was tested, and the inhibition [1] was 40.7%.

`O=C(Nc1ccc2c(c1)OCCO2)c1cc(Cl)ccc1NS(=O)(=O)c1ccc(Oc2ccccc2Cl)cc1` was tested, and the inhibition [1] was 63.8%.

Work on `Cc1cc(CO)c2cccc(Nc3cc(O)[nH]n3)c2n1` yielded an inhibition (PRVABC59, Concentration 49.95 uM, Number of replicates 2.0, Standard deviation 1.761368724187627 %) of 18.3% and an inhibition (PRVABC59, Concentration 99.9 uM, Number of replicates 2.0, Standard deviation 1.139118047569397 %) of 23.8%.

For `Cn1cc(CNC(=O)c2ccccc2-c2cccnc2)cn1`, the inhibition (PRVABC59, Concentration 49.5 uM, Number of replicates 2.0, Standard deviation 0.5877340250731194 %) was 0.299%, the inhibition (PRVABC59, Concentration 99.01 uM, Number of replicates 2.0, Standard deviation 0.42986369479040104 %) was -0.679% and the inhibition (PRVABC59, Concentration 198.0 uM, Number of replicates 2.0, Standard deviation 0.566811449656849 %) was -0.69%.

`O=Cc1ccc(N2CCC(C(=O)N[C@H](CO)[C@H](O)c3ccc([N+](=O)[O-])cc3)CC2)cc1` was tested, and the inhibition [2] was 25.6%.

`N#Cc1ccc(Cl)c(NC(=O)C2CCN(c3ccc(C=O)cc3)CC2)c1` was tested, and the inhibition [2] was 23.1%.

In the case of `O=Cc1ccc(N2CCC(C(=O)NCc3ccccc3-n3cccn3)CC2)cc1`, the inhibition (PRVABC59, Concentration 10.0 uM, Number of replicates 1.0) is reported as 21.4%.

Work on `N=C(N)NC[C@@H]1CCCN(C(=O)[C@H](Cc2ccc(CN)cc2)NC(=O)c2ccccc2)C1` yielded an inhibition (PRVABC59, Concentration 49.5 uM, Number of replicates 2.0, Standard deviation 0.6960698702606968 %) of 2.68%, an inhibition (PRVABC59, Concentration 99.01 uM, Number of replicates 2.0, Standard deviation 1.1872902095434084 %) of 12.8% and an inhibition (PRVABC59, Concentration 198.0 uM, Number of replicates 2.0, Standard deviation 0.3804343133987339 %) of 26.8%.

`CN(C)CCN(Cc1ccccc1)C(=O)c1cc(Cl)ccc1NS(=O)(=O)c1ccc(Oc2ccccc2Cl)cc1` showed an inhibition [1] of 15.1%.

With `Cc1ccc2ccccc2c1NC(=O)C1CCN(c2ccc(C=O)cc2)CC1` the inhibition [2] was 19.8%.
